Records with an inconclusive call do not appear. Entries that show only a call come without a potency. The source made the active and inactive calls. Calls follow the shape of the dose curve; as a rule, active = well fitted curve in the direction sought with a large enough effect; inconclusive = small, poorly fitted or top-dose-only effect, or another doubt; inactive = no such curve, though single readings can be large or run the other way.

This assay in a line: Followup screen for small molecules that induce DNA re-replication in MCF 10A normal breast cells. The settings on record: MCF 10A DNA re-replication, Hoechst nuclear intensity, 48 h; series mostly up to 46.1 µM. From the text:
NIH Molecular Libraries Probe Production Network [MLPCN] NIH Chemical Genomics Center [NCGC] MLPCN Grant: Fast Track K99 CA136555 Assay Provider: Melvin DePamphilis, NICHD, NIH Assay Overview Eukaryotic cells normally restrict genome duplication to once per cell division. When this process is aberrant, DNA re-replication occurs when cells reinitiate DNA replication before the first round of replication is complete. DNA re-replication induces the DNA damage response, arrests cell proliferation, and triggers apoptosis. The cell cycle components cyclin A, Cdt-1, Cdc6 and geminin are critical regulators of this process and their misregulation results in DNA re-replication in normal and cancer cells. To identify compounds that induce re-replication in normal cells, an image-based assay was used to measure DNA content of nuclei, as detected by the fluorescent DNA binding dye, Hoechst. Cell nuclei were imaged by a fluorescence scanning plate imager and compounds that induce DNA re-replication were identified by the increase of nuclei with elevated fluorescence intensity.
Assay Protocol Summary For screening, 250 cells in 5 uL/well were dispensed into black clear 1536-well plates (Aurora) using a solenoid-based dispenser. Following transfer of 23 nL compound or DMSO vehicle by a pin tool, the plates were incubated 48 hr at 37 C and 5% CO2. After addition of 1 uL/well Hoescht stain, the plates were incubated 40 min at 37 C, 5% CO2 and total intensity of fluorescent objects (nuclei) were enumerated by an Acumen Explorer Ex3 (TTP LabTech) fluorescence scanning plate imager (405 nm excitation, 500-530 nm emission). Keywords: NIH Roadmap, MLPCN, MLI, MLSMR, qHTS, NCGC, DNA replication, cancer
`COc1cc([C@@H]2c3cc4c(cc3[C@H](O)[C@@H]3COC(=O)[C@H]23)OCO4)cc(OC)c1OC`: the Potency was 0.0268 µM (active).
For the compound `CC(C)NP(=O)(NC(C)C)OP(=O)(NC(C)C)NC(C)C`, the Potency entry is “inactive”.
`NCC#Cc1ccccc1`: the Potency entry is “inactive”.

The record behind these values is PubChem BioAssay AID504809 (National Center for Advancing Translational Sciences (NCATS), 2011).
